# According to PubChem BioAssay AID1529 (NMMLSC, 2009):
# The whole screen tested about 290,000 compounds, of which about 4,200 (1.4%) were called active. What follows is part of a selection rich in actives, with near analogues and random picks from the rest. A number with no mark means an inactive call.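 How the source made its calls: active means binding response more than 3 SD above or below the average of its plate-row segment, actives on both sides; inconclusive means wells at one plate position flagged as instrument error; inactive means the rest.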
# Biological target: Mitogen-activated protein kinase kinase kinase 3 (Homo sapiens) (UniProt Q99759)
# Sequence (Q99759 whole entry, looked up): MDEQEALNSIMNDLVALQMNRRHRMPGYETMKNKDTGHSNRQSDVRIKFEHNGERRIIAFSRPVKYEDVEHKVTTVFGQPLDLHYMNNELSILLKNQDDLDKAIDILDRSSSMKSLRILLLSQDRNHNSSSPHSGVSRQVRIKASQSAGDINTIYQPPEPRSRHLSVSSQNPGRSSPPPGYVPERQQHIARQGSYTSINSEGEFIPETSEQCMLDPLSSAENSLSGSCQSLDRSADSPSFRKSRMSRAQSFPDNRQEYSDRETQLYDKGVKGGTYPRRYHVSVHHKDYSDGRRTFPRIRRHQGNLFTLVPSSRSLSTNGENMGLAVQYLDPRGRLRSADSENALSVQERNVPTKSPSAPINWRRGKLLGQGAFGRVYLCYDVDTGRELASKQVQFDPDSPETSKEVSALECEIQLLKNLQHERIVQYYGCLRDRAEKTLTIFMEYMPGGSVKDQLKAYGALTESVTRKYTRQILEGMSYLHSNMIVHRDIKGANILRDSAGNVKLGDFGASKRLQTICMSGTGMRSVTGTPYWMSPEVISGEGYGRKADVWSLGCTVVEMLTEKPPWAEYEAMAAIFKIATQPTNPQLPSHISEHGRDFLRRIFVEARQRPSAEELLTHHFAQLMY
# Experiment: modulators of MEKK3-MEK5 PB1 binding, primary screen, biochemical, wildtype MEKK3, multiplex bead flow cytometry, Alexa488-MEK5 (AID 1529);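 further: Alexa488 bead fluorescence after subtracting the streptavidin-only scavenger bead signal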
# Conditions: bead-based flow cytometry, Alexa488-MEK5 binding to MEKK3; at 10 µM; actives lie on both sides
row,SMILES,binding response (% of control)
1,COc1ccc(-c2nn(CCC#N)cc2C(=O)Nc2ccc(C(C)=O)cc2)cc1,111%
2,CN1CCN(C(=S)SCC(=O)Nc2ccc(Cl)cc2C(=O)c2ccccc2)CC1,108%
3,Cc1ccsc1C(=O)C1CCCN(Cc2ccc(O)cc2)C1 (stereo not given),96%
4,CCCn1c(C(=O)c2ccccc2OC)nc2ccccc21,98%
5,Cc1cc(=O)oc2c(C)c(OCC(=O)N3CCN(Cc4ccc5c(c4)OCO5)CC3)ccc12,106%
6,COc1ccc2c(c1O)-c1cccc3c1[C@@H](C2)N(C)CC3,95%
7,O=C(CCNS(=O)(=O)c1ccccc1)Nc1ccc(Cl)cc1C(=O)c1ccccc1,107%
8,CN(C)CC1Oc2ccccc2OC1(O)c1ccccc1 (stereo not given),106%
9,O=C1NC(=O)C(CCc2ccccn2)(Cc2cccc(Cl)c2Cl)C(=O)N1c1ccc(Br)cc1 (stereo not given),89%
10,COC(=O)C1=C(c2cc3ccccc3s2)C[C@@H]2CC[C@H]1N2C(=O)NCCO,107%
11,Cc1ccc(CN2CCCC(C(=O)c3ccc4c(c3)OCO4)C2)cc1C (stereo not given),49% [inhibitor] (active)
12,COC(=O)C1=C(c2ccccc2)C[C@@H]2CC[C@H]1N2C(=O)N1CCCCC1,102%
13,COc1cccc(OC)c1C(=O)NC(=S)N1C[C@H]2C[C@H](C1)c1cccc(=O)n1C2,103%
14,CN(C)C(=O)Oc1ccc2c(c1)O/C(=C\c1ccccc1)C2=O,102%
15,COC(=O)C1=C(c2cc3ccccc3s2)C[C@@H]2CC[C@H]1N2C(=O)NC(C)C,108%
16,CC[C@H]1CC2CN3CCc4c([nH]c5ccccc45)C(C(=O)OC)(C2)C13 (stereo not given in full),99%
17,COc1ccc(C(=O)C2CCCN(Cc3ccc(C)s3)C2)cc1OC (stereo not given),103%
18,Fc1ccc(N2CCN(Cc3ccc4c(c3)OCO4)CC2)cc1,98%
19,COc1ccc2[nH]c3c(c2c1)CCN[C@H]3C,105%
20,CN(C)CC1CCCCC1OC(=O)c1ccc(Cl)c(Cl)c1 (stereo not given),135% (active)
21,CCOc1ccc(CN(CCCl)CCCl)cc1C(=O)OC,111%
22,CNCC(O)c1cc(F)c(OCc2ccccc2)c(OCc2ccccc2)c1F (stereo not given),103%
23,NCC(O)c1ccc(O)cc1 (stereo not given),74% [inhibitor] (active)
24,Cc1ccc(N2C(=O)NC(=O)C(CCc3ccncc3)(Cc3cccc(Cl)c3Cl)C2=O)cc1 (stereo not given),138% (active)
25,O=C(COC(=O)c1ccccc1)Nc1ccc(Cl)cc1C(=O)c1ccccc1,131% (active)
26,COC(=O)C1=C(c2cc3ccccc3o2)C[C@@H]2CC[C@H]1N2C(=O)NC1CCCCC1,103%
27,COc1ccc2c(c1)[C@]13CCCCC1C(C2)N(C)CC3 (stereo not given in full),100%
28,COC(=O)C1=C(c2cc3ccccc3s2)C[C@@H]2CC[C@H]1N2C(=O)NCc1cccc2ccccc12,105%
29,COc1cccc(C(=O)N2C[C@H]3C[C@@H](C2)c2cccc(=O)n2C3)c1,98%
30,O=C(Cc1ccccc1[N+](=O)[O-])N1CCN(Cc2ccc3c(c2)OCO3)CC1,46% [inhibitor] (active)
